# Tested on: PLK1
# Set-up: species or system human, MV4-11 + K-562 + COLO205 + SK-N-BE2 + OVCAR-8
# Details: read-out: apparent Kd; compound concentrations: 100 nM and 1000 nM (sheet 'Samples'), CATDS: 0.33403432138317102; n = 1
smiles,measurement,value
COc1cc2ncn(-c3cc(OCC4CCCO4)c(C(N)=O)s3)c2cc1OC (stereo not shown) [GSK204607A],potency estimated from few doses,838 nM

# Reference: article PMC11062922 (Nature Chemical Biology, 2023)
